# Bioassay records from PubChem.
# Lamin A splicing = qHTS Assay for Modulators of Lamin A Splicing; HeLa LMNA splicing GFP/RFP minigene ratio, 48 h; Potency, µM (titrated, usually from 46.1 µM), for inactives: at the top dose ratio change, negative = inhibition, usual class: inhibitors; actives 0.01% (n = 200,000); AID 1487, 2009; active = well fitted inhibition curve with a large enough effect in the signal ratio, with a control signal flat, not every such curve was filed as active; inconclusive = small, poorly fitted or top-dose-only effect, or effect the other way, or a change in a side signal; the % refers to the signal ratio; also: potency is read from the fitted curve at half-maximal effect
#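 Read-out is the ratio of GFP to DsRed2 object intensity, acquired by 488 nm laser-scanning cytometry on HeLa lamin A-EGFP minigene reporter cells. Compound incubation 48 hrs at 37 °C in Opti-MEM with 2% FBS; DMSO 0.5% final.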
# HPGD block = qHTS Assay for Inhibitors of HPGD (15-Hydroxyprostaglandin Dehydrogenase). AID 894, 2007. Potency, µM, for inactives: top-dose activity change, negative = inhibition, hits mostly inhibitors. purified HPGD, NADH fluorescence kinetic, PGE2 substrate. 15-hydroxyprostaglandin dehydrogenase [NAD(+)] (Homo sapiens), P15428. actives 4.3% (n = 150,000); also: potency is read from the fitted curve at half-maximal effect
# Target sequence (P15428 whole entry, looked up): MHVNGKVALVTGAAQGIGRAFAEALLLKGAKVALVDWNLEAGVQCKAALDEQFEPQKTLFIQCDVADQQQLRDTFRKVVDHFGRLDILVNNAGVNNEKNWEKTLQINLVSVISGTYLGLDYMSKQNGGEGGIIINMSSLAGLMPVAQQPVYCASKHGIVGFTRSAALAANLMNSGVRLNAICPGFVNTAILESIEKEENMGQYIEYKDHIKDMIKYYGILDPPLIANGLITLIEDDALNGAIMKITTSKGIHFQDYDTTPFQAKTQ
#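 20 nM HPGD preincubated 15 min at room temperature with compound in 50 mM Tris-HCl pH 8, 0.01% Tween 20. Started with 1 mM NAD+ and 30 uM prostaglandin E2; NADH fluorescence (360/450 nm) read 5 times over 30-s intervals, last minus first.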
# ALDH1A1 inh = qHTS Assay for Inhibitors of Aldehyde Dehydrogenase 1 (ALDH1A1) | Aldehyde dehydrogenase 1A1 (Homo sapiens), P00352 | Purified ALDH1A1, NADH fluorescence, propionaldehyde substrate | AID 1030, 2008 | actives 7.3% (n = 220,000) | Potency, µM (series often up to 75.3 µM), without a hit: top-dose activity, negative = inhibition, most hits filed as inhibitors;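 also: potency is read from the fitted curve at half-maximal effect; plate controls were no enzyme wells and a reference inhibitor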
# PNC assembly inh = High Content Assay for Compounds that inhibit the Assembly of the Perinucleolar Compartment; PC3M PTB-GFP, PNC prevalence imaging, 16 h; stronger effect = lower value; activity change (PNC), negative = inhibition, % at 10 µM; actives 3.1% (n = 140,000);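 active = readout at or below -70, meaning at least 70% loss of cells showing the perinucleolar compartment, a nuclear body marking cancer cells; inconclusive = readout between -30 and a set limit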;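 also: plate controls were DMSO wells for no effect and camptothecin positive control wells for full effect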
#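 Read-out is percentage of cells bearing a perinucleolar compartment, from automated 20x imaging of fixed, Hoechst-stained PC3M PTB-GFP cells. Cells were seeded 4 h, then exposed 16 h to compound (23 nl of library stock) in duplicate plates.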
# ALOX12 inhib = qHTS Assay for Inhibitors of 12-hLO (12-human lipoxygenase). Polyunsaturated fatty acid lipoxygenase ALOX12 (Homo sapiens), P18054. purified 12-hLO, xylenol orange hydroperoxide absorbance. Potency, µM (doses to about 57.1 µM), inactives show at the top dose activity change, negative = inhibition, actives largely listed as inhibitors. actives 0.12% (n = 150,000); active = well fitted inhibition curve with a large enough effect; inconclusive = small, poorly fitted or top-dose-only effect; also: potency is read from the fitted curve at half-maximal effect; nearly all actives have a fitted effect of over 55% in size
#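 Purified human 12hLO (150 nM final) was preincubated with compounds for 15 min at room temperature in 25 mM Hepes pH 7.0, 0.01% Triton X-100, then reacted with 40 uM arachidonic acid for 30 min. Hydroperoxide was detected with ferrous iron/xylenol orange.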
# * marks the source's active call; other numbers are inactive results; ? = inconclusive; / = no result given; [ ] = another dose, or the depositor's remark. Hits are enriched below; roughly 10% of the tested compounds scored in any of these assays. Unless noted, calls follow the shape of the dose curve; as a rule, active = well fitted inhibition curve with a large enough effect (not every such curve was filed as active); inconclusive = small, poorly fitted or top-dose-only effect, or another doubt; inactive = no such curve, though single readings can be large or run the other way. Unless noted, % is scaled to controls: 0 for no effect and ±100 for the full control effect.
SMILES,Lamin A splicing,HPGD block,ALDH1A1 inh,PNC assembly inh,ALOX12 inhib
O=C(Nc1cccc(S(=O)(=O)N2CCOCC2)c1)C(c1ccccc1)N1CCCCC1 (configuration not stated),-13%[46 µM],/,7.1µM*,/,/
Cn1cnnc1SCC(=O)Nc1sc2c(c1C#N)CCCCC2,-15%,-13%,7.1µM*,?,-7%
COc1ccccc1N1CSC2=C(C#N)C(c3ccc(SC)cc3)CC(=O)N2C1 (configuration not stated),-1%,8.9µM*,8.9µM*,-17,?
O=C(O)CSc1cccc[n+]1[O-],11%,4%,1%,4,-5%
COc1cccc(CNC(=O)c2ccc3c(c2)nc2n3CCC(C)C2)c1OC (configuration not stated),1%[46 µM],/,/,/,/
CCOC(=O)CSc1nc2cc3c(cc2c(=O)n1CCCC(=O)NCc1ccc2c(c1)OCO2)OCO3,1%[46 µM],/,/,/,/
CCCC1(C)Nc2ccccc2-c2nc3ccccc3n21 (configuration not stated),15%,?,?,-82*,-7%
O=C1c2ccccc2CC1Sc1nnc(-c2ccncc2)o1 (configuration not stated),5%,?,1µM*,29,-4%
COCCNC(=O)[C@@]1(Cc2ccccc2)C=C[C@@H](C)N1C(=O)OC,/,-8%,3%,/,4%
COc1ccc(/C=C/C(=O)Nc2sc3c(c2C(=O)NCc2cccnc2)CCCC3)cc1,4%[0.0737 µM],?,4µM*,44,12%
COc1ccc(/C=N/N=C2\SC(CC(=O)O)C(=O)N2c2ccccc2)cc1 (configuration not stated),7%,-14%,20µM*,53,2%
O=C(NCc1ccccc1)C1=C[C@@H](C2CC2)C[C@@H](OCCCCO)O1,/,/,-16%,/,/
CCOC(=O)c1cc2occc2n1Cc1c(F)cccc1Cl,-9%,-16%,?,-9,-9%
CCCCOC(=O)CSc1nnc(-c2ccccc2)o1,0%[46 µM],/,/,/,/
N#C/C(=C/c1ccc(Br)o1)C(N)=O,?,-17%,-7%,-87*,-1%
O=C(c1cccs1)N1CCN(c2ccc(F)cc2)CC1,-12%,-1%,4%,-21,12%
COC(=O)C1=C(C(=O)OC)C(c2ccccc2O)c2sc(=O)[nH]c2S1 (configuration not stated),-8%,22µM*,?,14,-1%
O=C(O)[C@H]1CCCC[C@@H]1c1c2ccc(=O)c(O)c-2oc2c(O)c(O)ccc12,/,4.5µM*,-9%[13.5 µM],/,-15%[11.4 µM]
C=CCN1C(=O)/C(=C/c2ccc(N(C)C)cc2)S/C1=N\c1nnc(CC)s1,1%,-10%,?,-6,3%
O=C1c2ccccc2C(=O)N1CCCCN(C(=O)c1ccc([N+](=O)[O-])cc1)c1ccc(Cl)cc1,0%,-6%,1.6µM*,6,-12%
CCCn1c2ccccc2c2nnc(SCC(=O)OC)nc21,-3%,/,14µM*,?,-4%
CCOC(=O)c1sc(NC(=S)NC(=O)c2ccccc2)nc1C,/,/,-8%,/,/
Cc1ccc(CSc2nc3ccc(NC(=O)C(C)C)cc3s2)cc1,2%[46 µM],/,/,/,/
CCOC(=O)C1(Cc2ccccc2C)CCCN(C(=O)CCc2cccnc2)C1 (configuration not stated),?,/,5%,/,/
CCCCn1c(-c2cc(Cl)ccc2OC)n[nH]c1=S,?,28µM*,?,47,-21%
SMILES,Lamin A splicing,HPGD block,ALDH1A1 inh,PNC assembly inh,ALOX12 inhib
S=c1[nH]nc(-c2cccnc2)n1-c1ccccc1,-1%,-27%,7.9µM*,-88*,1%
COc1ccc(-c2nnc3sc(-c4ccccc4OC)nn23)cc1,-2%,?,-8%,?,-6%
COc1cc2c(C(=O)NCc3ccc(C)o3)cn(CC(C)C)c(=O)c2cc1OC,0%,-5%,?,-108*,-3%
COc1ccccc1-c1n[nH]c(=S)n1-c1ccccc1,?,32µM*,?,?,3%
COc1cccc(C2C(C(=O)/C=C/c3ccco3)=C(O)C(=O)N2CCN2CCOCC2)c1 (configuration not stated),2%[9.22 µM],/,-2%,/,/
CC1CCC(C(C)C)[C@H](OC(=O)c2ccccc2)C1 (some centres not stated),-4%,-6%,-11%,/,2%
c1csc(-c2nn3c(-c4ccncc4)nnc3s2)c1,8%,-8%,13%,?,1%
